Several values for one entry are separate records, joined by “and”; a condition that tells them apart may be missing. Equal values may be shown once. The campaign covered roughly 5,500 compounds. About 2,000 (36%) were called active. Another 18% or so got no clear call; they are omitted. No stated cut-off is given here; in the data, active means normalized growth mostly below about 0.91 (no sharp cut-off); inconclusive means no clear call, values can overlap the other calls; inactive means mostly above about 0.92. The list shows a part of the results.
Test: chemical genetic growth profiling, strain panel (AID 1159580);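 further: tested at 20 µM; growth read once vehicle control cultures reached saturation at 30 °C; 1 = growth at the plate median or of vehicle wells; lower values mean less growth of the strain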
Details: S. cerevisiae deletion strains, growth OD

Measured: normalized growth

C=C1CC[C@H](O)C/C1=C/C=C1\CCC[C@]2(C)C([C@H](C)/C=C/[C@H](C)C(C)C)CC[C@@H]12 (stereo not given in full)
inactive: locus YAL013W, strain DEP1, hits give low values 0.977 | locus YAL021C, strain ccr4, hits give low values 1.05 | locus YAL026C, strain drs2, hits give low values 1 | locus YAL030W, strain snc1, hits give low values 1.02 | locus YBL061C, strain skt5, hits give low values 1.02 | locus YBR009C, strain hhf1, hits give low values 0.991 | locus YBR021W, strain FUR4, hits give low values 1.04 | locus YBR023C, strain chs3, hits give low values 0.998 | locus YBR171W, strain sec66, hits give low values 1.01 | locus YBR229C, strain ROT2, hits give low values 0.944 | locus YBR231C, strain swc5, hits give low values 0.995 | locus YBR279W, strain paf1, hits give low values 1.01 | locus YCL011C, strain gbp2, hits give low values 1.02 | locus YCL016C, strain dcc1, hits give low values 0.995 | locus YCL029C, strain bik1, hits give low values 0.968 | locus YCL069W, strain vba3, hits give low values 1.01 | locus YCR088W, strain abp1, hits give low values 1.03 | locus YDL005C, strain med2, hits give low values 1 | locus YDL035C, strain GPR1, hits give low values 0.929 | locus YDL040C, strain nat1, hits give low values 1.02 | locus YDL074C, strain BRE1, hits give low values 0.961 | locus YDL101C, strain DUN1, hits give low values 0.976 | locus YDL185W, strain tfp1, hits give low values 0.981 | locus YDL192W, strain arf1, hits give low values 0.976 | locus YDR001C, strain nth1, hits give low values 1.03 | locus YDR069C, strain doa4, hits give low values 1.03 | locus YDR101C, strain arx1, hits give low values 0.948 | locus YDR137W, strain rgp1, hits give low values 0.939 | locus YDR150W, strain NUM1, hits give low values 0.977 | locus YDR159W, strain sac3, hits give low values 1.02 | locus YDR162C, strain NBP2, hits give low values 0.863 | locus YDR195W, strain ref2 1.03 | locus YDR297W, strain sur2, hits give low values 1.01 | locus YDR318W, strain mcm21, hits give low values 0.98 | locus YDR334W, strain swr1, hits give low values 1.03 | locus YDR335W, strain msn5, hits give low values 1.03 | locus YDR388W, hits give low values 0.977 | locus YDR392W, strain spt3, hits give low values 0.911 | locus YDR502C, strain sam2, hits give low values 0.998 | locus YEL003W, strain gim4, hits give low values 1.03 | locus YEL037C, strain rad23, hits give low values 1.01 | locus YEL061C, strain CIN8 (second series), hits give low values 1.03 | locus YEL061C, strain CIN8, hits give low values 0.982 | locus YER015W, strain faa2, hits give low values 1.01 | locus YER016W, strain bim1, hits give low values 1.02 | locus YER110C, hits give low values 0.977 | locus YER111C, strain swi4, hits give low values 0.996 | locus YER155C, strain BEM2 (second series), hits give low values 1.06 | locus YER155C, strain BEM2, hits give low values 0.997 | locus YER167W, strain BCK2, hits give low values 0.999 | locus YFR010W, strain ubp6, hits give low values 1.02 | locus YGL078C, strain dbp3, hits give low values 0.972 | locus YGL086W, strain mad1, hits give low values 0.958 | locus YGL167C, strain pmr1, hits give low values 1.03 | locus YGL173C, strain kem1, hits give low values 1.04 | locus YGL227W, strain vid30, hits give low values 1.01 | locus YGL240W, strain doc1, hits give low values 1.03 | locus YGL248W, strain PDE1, hits give low values 0.978 | locus YGL253W, strain hxk2, hits give low values 0.989 | locus YGR078C, strain PAC10, hits give low values 0.974 | locus YGR135W, strain pre9, hits give low values 1.03 | locus YGR252W, strain gcn5, hits give low values 1.08 | locus YHR013C, strain ard1, hits give low values 1.07 | locus YHR027C, strain rpn1, hits give low values 1.03 | locus YHR030C, strain SLT2, hits give low values 0.998 and 0.979 | locus YHR079C, strain IRE1 (second series), hits give low values 0.964 | locus YHR079C, strain IRE1, hits give low values 0.997 | locus YHR094C, strain hxt1, hits give low values 0.978 | locus YHR129C, strain ARP1, hits give low values 0.988 | locus YHR142W, strain chs7, hits give low values 1 | locus YHR200W, strain rpn10, hits give low values 0.981 | locus YIL066C, strain RNR3, hits give low values 0.968 | locus YIL073C, strain SPO22, hits give low values 0.994 | locus YIL125W, strain kgd1, hits give low values 0.98 | locus YIR030C, strain dcg1, hits give low values 0.984 | locus YJL092W, strain hpr5, hits give low values 1.02 | locus YJL095W, strain BCK1 (second series), hits give low values 1.02 | locus YJL095W, strain BCK1, hits give low values 0.959 and 1 | locus YJL115W, strain asf1, hits give low values 1.02 | locus YJL129C, strain trk1, hits give low values 1.02 | locus YJL134W, strain LCB3, hits give low values 0.982 | locus YJL154C, strain vps35, hits give low values 1.03 | locus YJL164C, strain tpk1, hits give low values 1.01 | locus YJL166W, strain qcr8, hits give low values 1 | locus YJL168C, strain set2, hits give low values 0.991 | locus YJL187C, strain SWE1 (second series), hits give low values 0.965 | locus YJR043C, strain POL32, hits give low values 0.956 | locus YJR066W, strain TOR1, hits give low values 0.891 | locus YJR075W, strain HOC1, hits give low values 0.979 | locus YKL009W, strain mrt4, hits give low values 0.935 | locus YKL068W, hits give low values 0.994 | locus YKL085W, strain MDH1 (second series), hits give low values 0.993 | locus YKL085W, strain MDH1, hits give low values 0.993 | locus YKL160W, strain elf1, hits give low values 1.01 | locus YKR001C, strain vps1, hits give low values 0.949 | locus YKR026C, strain gcn3, hits give low values 1.02 | locus YKR091W, strain srl3, hits give low values 1.01 | locus YLL001W, strain dnm1, hits give low values 1.02 | locus YLL026W, hits give low values 1.01 | locus YLL041C, strain sdh2, hits give low values 1.03 | locus YLR027C, strain aat2, hits give low values 1.01 | locus YLR039C, strain RIC1, hits give low values 0.777 | locus YLR058C, strain SHM2, hits give low values 0.978 | locus YLR102C, strain apc9, hits give low values 0.991 | locus YLR113W, strain HOG1, hits give low values 1.02 | locus YLR221C, strain rsa3, hits give low values 1.02 | locus YLR258W, strain gsy2, hits give low values 1.01 | locus YLR262C, strain YPT6 (second series), hits give low values 0.907 | locus YLR262C, strain YPT6, hits give low values 0.758 | locus YLR268W, strain sec22, hits give low values 0.937 | locus YLR320W, strain mms22, hits give low values 0.987 | locus YLR330W, strain CHS5, hits give low values 0.984 | locus YLR342W, strain FKS1 (second series), hits give low values 0.991 | locus YLR342W, strain FKS1, hits give low values 1.01 | locus YLR357W, strain rsc2, hits give low values 1.05 | locus YLR370C, strain arc18, hits give low values 1.04 | locus YLR371W, strain rom2, hits give low values 1.01 | locus YLR384C, strain iki3, hits give low values 1.02 | locus YLR418C, strain cdc73, hits give low values 0.985 | locus YML016C, strain PPZ1, hits give low values 0.984 | locus YML032C, strain rad52, hits give low values 0.979 | locus YML120C, strain ndi1, hits give low values 1.03 | locus YML124C, strain tub3, hits give low values 0.985 | locus YMR058W, strain fet3, hits give low values 1 | locus YMR078C, strain ctf18, hits give low values 0.984 | locus YMR125W, strain sto1, hits give low values 1.02 | locus YMR129W, hits give low values 1.02 | locus YMR205C, strain PFK2, hits give low values 1.02 | locus YMR223W, strain ubp8, hits give low values 1.01 | locus YMR231W, strain pep5, hits give low values 1 | locus YMR263W, strain SAP30, hits give low values 0.976 | locus YMR307W, strain GAS1, hits give low values 0.923 | locus YNL067W, strain RPL9B, hits give low values 0.982 | locus YNL071W, strain lat1, hits give low values 0.983 | locus YNL183C, strain NPR1, hits give low values 0.98 | locus YNL209W, strain ssb2, hits give low values 1.01 | locus YNL233W, strain BNI4, hits give low values 0.993 | locus YNL248C, strain rpa49, hits give low values 1.02 | locus YNL250W, strain rad50, hits give low values 0.993 | locus YNL271C, strain bni1, hits give low values 0.967 | locus YNL298W, strain CLA4, hits give low values 0.969 | locus YNL307C, strain MCK1, hits give low values 0.989 | locus YNL322C, strain KRE1 (second series), hits give low values 1.03 | locus YNL322C, strain KRE1, hits give low values 0.999 | locus YNR049C, strain mso1, hits give low values 1.02 | locus YNR052C, strain pop2, hits give low values 0.981 | locus YOL006C, strain TOP1, hits give low values 0.967 | locus YOL012C, strain htz1 1.45 | locus YOL147C, strain pex11, hits give low values 0.993 | locus YOR001W, strain rrp6, hits give low values 1 | locus YOR061W, strain CKA2, hits give low values 0.953 | locus YOR069W, strain VPS5, hits give low values 0.98 | locus YOR070C, strain gyp1, hits give low values 1.01 | locus YOR080W, strain dia2, hits give low values 1.01 | locus YOR083W, strain WHI5, hits give low values 0.985 | locus YOR106W, strain vam3, hits give low values 1.04 | locus YOR136W, strain idh2, hits give low values 0.981 | locus YOR144C, strain elg1, hits give low values 0.989 | locus YOR184W, strain ser1, hits give low values 0.939 | locus YOR231W, strain MKK1, hits give low values 1.02 | locus YOR265W, strain rbl2, hits give low values 1.01 | locus YOR270C, strain vph1, hits give low values 0.873 | locus YOR290C, strain snf2, hits give low values 1.02 | locus YOR316C, strain cot1, hits give low values 0.978 | locus YPL051W, strain arl3, hits give low values 1.01 | locus YPL055C, strain LGE1, hits give low values 1.01 | locus YPL078C, strain atp4, hits give low values 1.01 | locus YPL106C, strain sse1, hits give low values 1.09 | locus YPL240C, strain hsp82, hits give low values 1.01 | locus YPL256C, strain CLN2, hits give low values 1.01 | locus YPR119W, strain clb2, hits give low values 0.982 | locus YPR141C, strain kar3, hits give low values 0.981 | locus YPR163C, strain tif3, hits give low values 0.992 | locus YPR167C, strain met16, hits give low values 0.985 | strain wtn01, hits give low values 0.981

— PubChem BioAssay AID1159580 (chemical genetic matrix, 2015)
